Test results: PubChem BioAssay (NCATS)
Results filed as inconclusive are left out. Calls of active or inactive are those of the source. Calls follow the shape of the dose curve; as a rule, active = well fitted inhibition curve with a large enough effect; inconclusive = small, poorly fitted or top-dose-only effect; inactive = flat fitted curve, though single readings scatter. Peptide text beside a SMILES is read from it.

System: CP191
Experiment: qHTS profiling for inhibitors of Plasmodium falciparum proliferation (AID 504749); also: nearly all actives have a fitted effect of over 60% in size
Conditions: P. falciparum in erythrocytes, SYBR Green DNA, 72 h; series mostly up to 12.8 µM
How it was run: (§1)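 P. falciparum-infected erythrocytes (0.3% parasitemia, 2.5% hematocrit) incubated with compound 72 h at 37 C, 5% CO2. Parasite DNA detected by SYBR Green after lysis, overnight at room temperature; normalised to 0.29 uM artemisinin and DMSO.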
Potency is read from the fitted curve at half-maximal effect.

Potency, active:
COC1C=CO[C@@]2(C)Oc3c(C)c(O)c4c(O)c(c(C=NN5CCN(C)CC5)c(O)c4c3C2=O)NC(=O)/C(C)=C\C=CC(C)C(O)[C@@H](C)C(O)C(C)[C@H](OC(C)=O)C1C (stereo partly drawn) 2.82 µM
COc1ccc(CC(N)C(=O)NC2C(CO)OC(n3cnc4c(N(C)C)ncnc43)C2O)cc1 (stereo not drawn) 0.891 µM
COc1ccc2cc1Oc1ccc(cc1)CC1c3c(cc4c(c3Oc3cc5c(cc3OC)CCN(C)C5C2)OCO4)CCN1C (stereo not drawn) 5.01 µM
COc1cc(C2c3cc4c(cc3C(O[C@@H]3OC5COC(c6cccs6)OC5C(O)C3O)C3COC(=O)C23)OCO4)cc(OC)c1O (stereo partly drawn) 2.24 µM

Potency, inactive:
CCC(C)C(=O)OC1CCC=C2C=CC(C)C(CCC3CC(O)CC(=O)O3)[C@@H]21 (stereo partly drawn)
C[C@]1(c2ccccc2)OC(C(=O)O)=CC1=O
OCC1OC([S-])[C@H](O)C(O)C1O.[Au+] (stereo partly drawn)
COC(=O)N/N=C/C1=C[N+](=O)c2ccccc2[N+]1=O
CN1CC(=O)N=C1N
CNC1CC(N)[C@H](O)[C@@H](O[C@@H]2OC(CO)C3OC4(OC(C(N)CO)C(O)C(O)C4O)O[C@@H]3[C@H]2O)C1O (stereo partly drawn)
CC(=O)N[C@@H]1C(O)OC(CO)C(O)C1O (stereo partly drawn)
CCC(CCC(C)C1CCC2C3CC=C4CC(O)CC[C@@]4(C)C3CC[C@@]12C)C(C)C (stereo partly drawn)
O=C1OC(CO)C(O)C(O)C1O (stereo not drawn)
CCCC(=O)O[C@]1(C(=O)CO)CCC2[C@@H]3CCC4=CC(=O)CC[C@]4(C)C3C(O)C[C@]21C (stereo partly drawn)
COC(=O)C(Cc1ccccc1)NC(=O)C(N)CC(=O)O (stereo not drawn) (H-Asp-Phe-OMe; configuration not given here)
CC[C@@]12CCCN3CCc4c(n(c5ccccc45)[C@](O)(C(=O)OC)C1)C32 (stereo partly drawn)
CC1(C)SC2C(N3C(=O)C(c4ccccc4)NC3(C)C)C(=O)N2C1C(=O)O (stereo not drawn)
CC1CCC(C(C)C)C(=O)C1 (stereo not drawn)
CC(=O)N[C@H](CC(C)C)C(=O)O
CC(C)C1CCC(C(=O)NC(Cc2ccccc2)C(=O)O)CC1 (stereo not drawn)
COc1ccc2cc(C(C)CO)ccc2c1 (stereo not drawn)
CNC1C(OC2C(O[C@@H]3C(O)C(O)[C@@H](N=C(N)N)C(O)C3N=C(N)N)OC(C)[C@@]2(O)CO)OC(CO)C(O)C1O (stereo partly drawn)
CC1C2CCC3C4CC=C5CC(N(C)C)CC[C@@]5(C)C4CC[C@@]32CN1C (stereo partly drawn)
C[C@]12C=CC(=O)C=C1CCC1C2C(O)C[C@]2(C)C1CC[C@]2(O)C(=O)CO (stereo partly drawn)
COc1ccc2c(c1)N(C[C@@H](C)CN(C)C)c1ccccc1S2
CCOC(=O)C1=CC(OC(CC)CC)C(NC(C)=O)C(N)C1 (stereo not drawn)
CN(C)CCc1c[nH]c2ccc(CC3COC(=O)N3)cc12 (stereo not drawn)
NCC1CCC(N)C(O[C@@H]2C(O)[C@H](O[C@H]3OC(CO)C(O)C(N)C3O)[C@@H](N)C[C@H]2N)O1 (stereo partly drawn)
OCC1O[C@H](OC2C(CO)O[C@@](O)(CO)C2O)C(O)C(O)C1O (stereo partly drawn)
CC1(C)OC2CO[C@]3(COS(N)(=O)=O)OC(C)(C)OC3C2O1 (stereo partly drawn)
CC(=O)OC1CCC2C3CCc4cc(O)ccc4C3CCC12C (stereo not drawn)
CN(C)CCCOC1C(C(O)CO)OC2OC(C)(C)O[C@@H]21 (stereo partly drawn)

System: CP192
Experiment: as above
Conditions: P. falciparum in erythrocytes, SYBR Green DNA, 72 h; series mostly up to 12.8 µM
How it was run: as §1

Potency, inactive:
CCC(C)C(=O)OC1CCC=C2C=CC(C)C(CCC3CC(O)CC(=O)O3)[C@@H]21 (stereo partly drawn)
C[C@]1(c2ccccc2)OC(C(=O)O)=CC1=O
OCC1OC([S-])[C@H](O)C(O)C1O.[Au+] (stereo partly drawn)
COC(=O)N/N=C/C1=C[N+](=O)c2ccccc2[N+]1=O
CN1CC(=O)N=C1N
CNC1CC(N)[C@H](O)[C@@H](O[C@@H]2OC(CO)C3OC4(OC(C(N)CO)C(O)C(O)C4O)O[C@@H]3[C@H]2O)C1O (stereo partly drawn)
CC(=O)N[C@@H]1C(O)OC(CO)C(O)C1O (stereo partly drawn)
CCC(CCC(C)C1CCC2C3CC=C4CC(O)CC[C@@]4(C)C3CC[C@@]12C)C(C)C (stereo partly drawn)
O=C1OC(CO)C(O)C(O)C1O (stereo not drawn)
CCCC(=O)O[C@]1(C(=O)CO)CCC2[C@@H]3CCC4=CC(=O)CC[C@]4(C)C3C(O)C[C@]21C (stereo partly drawn)
COC(=O)C(Cc1ccccc1)NC(=O)C(N)CC(=O)O (stereo not drawn) (H-Asp-Phe-OMe; configuration not given here)
CC[C@@]12CCCN3CCc4c(n(c5ccccc45)[C@](O)(C(=O)OC)C1)C32 (stereo partly drawn)
CC1(C)SC2C(N3C(=O)C(c4ccccc4)NC3(C)C)C(=O)N2C1C(=O)O (stereo not drawn)
CC1CCC(C(C)C)C(=O)C1 (stereo not drawn)
CC(=O)N[C@H](CC(C)C)C(=O)O
CC(C)C1CCC(C(=O)NC(Cc2ccccc2)C(=O)O)CC1 (stereo not drawn)
COc1ccc2cc(C(C)CO)ccc2c1 (stereo not drawn)
CNC1C(OC2C(O[C@@H]3C(O)C(O)[C@@H](N=C(N)N)C(O)C3N=C(N)N)OC(C)[C@@]2(O)CO)OC(CO)C(O)C1O (stereo partly drawn)
CC1C2CCC3C4CC=C5CC(N(C)C)CC[C@@]5(C)C4CC[C@@]32CN1C (stereo partly drawn)
C[C@]12C=CC(=O)C=C1CCC1C2C(O)C[C@]2(C)C1CC[C@]2(O)C(=O)CO (stereo partly drawn)
COc1ccc2c(c1)N(C[C@@H](C)CN(C)C)c1ccccc1S2
CCOC(=O)C1=CC(OC(CC)CC)C(NC(C)=O)C(N)C1 (stereo not drawn)
CN(C)CCc1c[nH]c2ccc(CC3COC(=O)N3)cc12 (stereo not drawn)
NCC1CCC(N)C(O[C@@H]2C(O)[C@H](O[C@H]3OC(CO)C(O)C(N)C3O)[C@@H](N)C[C@H]2N)O1 (stereo partly drawn)
OCC1O[C@H](OC2C(CO)O[C@@](O)(CO)C2O)C(O)C(O)C1O (stereo partly drawn)
CC1(C)OC2CO[C@]3(COS(N)(=O)=O)OC(C)(C)OC3C2O1 (stereo partly drawn)
CC(=O)OC1CCC2C3CCc4cc(O)ccc4C3CCC12C (stereo not drawn)
CN(C)CCCOC1C(C(O)CO)OC2OC(C)(C)O[C@@H]21 (stereo partly drawn)

Potency, active:
COC1C=CO[C@@]2(C)Oc3c(C)c(O)c4c(O)c(c(C=NN5CCN(C)CC5)c(O)c4c3C2=O)NC(=O)/C(C)=C\C=CC(C)C(O)[C@@H](C)C(O)C(C)[C@H](OC(C)=O)C1C (stereo partly drawn) 4.26 µM
COc1ccc(CC(N)C(=O)NC2C(CO)OC(n3cnc4c(N(C)C)ncnc43)C2O)cc1 (stereo not drawn) 1.07 µM
COc1cc(C2c3cc4c(cc3C(O[C@@H]3OC5COC(c6cccs6)OC5C(O)C3O)C3COC(=O)C23)OCO4)cc(OC)c1O (stereo partly drawn) 4.26 µM
